{"source": "PubChem BioAssay (NCI)", "note": "The panel holds about 83,000 compounds, 20% with a hit somewhere; the sample as a whole holds those more often.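 Step 1: grow cells in 96-well plates. Step 2: add test compound at a single concentration. Step 3: incubate 48 h. Step 4: record percent growth.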 Active and inactive are the calls of the source. How the source made its calls: active means growth percent below 10; inactive means the rest."}
{"tested_on": "U251 CNS", "assay": "NCI-60 one-dose screen, 48 h (100 = growth as untreated, 0 = no growth, -100 = all killed)", "conditions": "10 µM unless noted"}
{"compound": "Cc1cc2c(c(C)c1Cl)C(=O)/C(=C/c1ccco1)O2", "growth": "96.2% (inactive)"}
{"compound": "CN(C)CCNc1cc(-c2ccccc2)nc2ccccc12", "growth": "-69% (active)"}
{"compound": "COc1ccc(CCN2CCC(CN(C)Cc3cnn(-c4ccccc4)c3)CC2)cc1", "growth": "9.09% (active)"}
{"compound": "COc1ccc(/C=C/C(=O)c2c(C)nc3ccccc3c2/C=C/c2ccccc2)cc1O", "growth": "49% (inactive)"}
{"compound": "Nc1n[nH]c2ccc([C@@H]3Nc4ccc5[nH]ncc5c4[C@H]4[C@H]5CCC(C5)[C@H]43)cc12", "growth": "20.1% (inactive)"}
{"compound": "O=c1c2cc(F)ccc2sc2c(NCCN3CCCC3)nc3ccccc3c12", "growth": "35.7% (inactive)"}
{"compound": "COc1ccc2sc(N(Cc3cccnc3)C(=O)c3ccc(C#N)cc3)nc2c1", "growth": "67.4% (inactive)"}
{"compound": "COC(=O)/C(CCC=C(C)C)=C1\\[C@@H](OC(C)=O)C[C@@]2(C)[C@H]1C[C@@H](O)[C@H]1[C@@]3(C)CC[C@H](NC(=O)c4cnccn4)[C@@H](C)[C@@H]3CC[C@@]12C", "growth": "98.3% (inactive)"}
{"compound": "CCOc1ccc(Nc2ccnc3cc(Cl)ccc23)cc1", "growth": "4.87% (active)"}
{"compound": "O=C(Nc1ccsc1C(=O)NC1CCCCC1)c1ccc(F)cc1", "growth": "101% (inactive)"}
{"compound": "CCn1c(-c2nonc2Nc2ccc(OC)cc2)nc2ccccc21", "growth": "101% (inactive)"}
{"compound": "COc1ccc(/C=C2\\N=C(c3ccccc3)N(c3ccc(-c4nc5ccc(C)cc5s4)cc3)C2=O)cc1", "growth": "81.2% (inactive)"}
{"compound": "CSc1nc2c(c(=O)[nH]1)N=C1c3ccccc3C(=O)C1C(c1ccccc1)N2", "note": "(centres undefined)", "growth": "37.5% (inactive)"}
{"compound": "CC1(C)CC2(C)OC2C2(C1)N=NC(=Nc1ccccc1)O2", "note": "(centres undefined)", "growth": "84.4% (inactive)"}
{"compound": "COC(=O)/C(=C\\c1c(-c2ccccc2)[nH]c2ccccc12)S(C)(=O)=O", "growth": "26.4% (inactive)"}
{"compound": "O=C(NN1C(=O)CSC1c1ccc(Cl)cc1)c1[nH]c2ccc(F)cc2c1-c1ccccc1", "note": "(centres undefined)", "growth": "49.6% (inactive)"}
{"compound": "CC(=O)n1cc(-c2c[nH]c3ccccc23)c(-c2ccc(Cl)cc2)n1", "growth": "74.9% (inactive)"}
{"compound": "O=C(N/N=C/c1ccccc1Cl)C(=O)Nc1cccc(C(F)(F)F)c1", "growth": "96.9% (inactive)"}
{"compound": "COc1cccc2cc(N(C)c3nc(C)nc4ccsc34)ccc12", "growth": "11.7% (inactive)"}
{"compound": "O=C(Cn1cc(COc2ncnc3c2cnn3-c2ccccc2)nn1)Nc1cccc2ccccc12", "growth": "96.7% (inactive)"}
{"compound": "CCC1=C[C@]2(C3CC(=O)N(c4ccccc4)C3=O)CC(C(C)(C)C)C[C@@H]2[C@@H]2C(=O)N(c3ccccc3)C(=O)[C@H]12", "note": "(some centres undefined)", "growth": "79.1% (inactive)"}
{"compound": "CCCN1CCN(c2ccc3nc(-c4ccc5nc(-c6cc(OC)ccc6OC)[nH]c5c4)[nH]c3c2)CC1", "growth": "85.8% (inactive)"}
{"compound": "COc1ccc2c(c1)C=C1CSCC3=Cc4cc(OC)ccc4OC13O2", "growth": "18.7% (inactive)"}
{"compound": "COc1ccc(-c2nc(-c3ccccn3)c(-c3ccccn3)n2CC(C)C)cc1OC1CCCC1", "growth": "11.1% (inactive)"}
{"compound": "CCN1C(=O)N(CC)C2C1NC(=S)N2/N=C/C=C/c1ccccc1OC", "note": "(centres undefined)", "growth": "20.8% (inactive)"}
{"compound": "O=C(c1nc2ccccc2[nH]1)C1C(c2ccc([N+](=O)[O-])cc2)C2CC3CCCCC3N2[C@@]12C(=O)Nc1cc(Cl)ccc12", "note": "(some centres undefined)", "growth": "25.5% (inactive)"}
{"compound": "COc1cc(-c2c3c(c(Br)n2Cc2ccccc2)-c2nc(N)sc2CC3)cc(OC)c1OC", "growth": "85.3% (inactive)"}
{"compound": "Cn1c(C(=O)c2cccc3ccccc23)nc2ccccc21", "growth": "5.7% (active)"}
{"compound": "C1=CC2(C=C1)OC21CCC2(C=CC3(C2)OC3C2CCCCC2)CC1", "note": "(centres undefined)", "growth": "99.5% (inactive)"}
{"compound": "O=C1/C=C/[C@@H](O)[C@@H]2C[C@@H](O)C[C@H]2/C=C/CCCCO1", "growth": "39.7% (inactive)"}
{"compound": "CS(=O)(=O)Nc1ccc(C(=O)NC(C(=O)NO)c2ccc(-c3cccc(F)c3)cc2)cc1", "note": "(centres undefined)", "growth": "94.1% (inactive)"}
{"compound": "CCN1CCN(c2cc(C)c3cc(NC(=O)c4ccc(OC)c(OC)c4)ccc3n2)CC1", "growth": "45.6% (inactive)"}
{"compound": "Cc1ccc(OCCCCCCNCCO)c(C)c1", "growth": "3.86% (active)"}
{"compound": "CCOc1ccc2nc(C)cc(Nc3ccc(Br)cc3)c2c1", "growth": "98.1% (inactive)"}
{"compound": "Cn1c2c(c(=O)[nH]c1=O)NC1=C(C(=O)c3ccccc31)C1(C=C(O)c3ccccc31)N2", "note": "(centres undefined)", "growth": "103% (inactive)"}
{"compound": "CC(C)(C)c1ccc(C2CC(=O)C3=C(C2)Nc2ccccc2N(C(=O)c2ccccc2Cl)C3c2ccc(F)cc2)cc1", "note": "(centres undefined)", "growth": "3.98% (active)"}
{"compound": "Oc1ccc(-c2nc(-c3ccc4oc5ccc(-c6[nH]c(-c7ccc(O)cc7)nc6-c6ccccc6)cc5c4c3)c(-c3ccccc3)[nH]2)cc1", "growth": "58.2% (inactive)"}
{"compound": "CN(CCc1ccccc1)C(=S)N(C(=O)c1ccc([N+](=O)[O-])cc1)c1ccc(Cl)cc1", "growth": "90.4% (inactive)"}
{"compound": "Nc1no[n+]([O-])c1-c1nnc2c(n1)-c1ccccc1C2=O", "growth": "88% (inactive)"}
